Target: T1, Methionyl-tRNA synthetase, putative (Leishmania donovani (strain BPK282A1)) (UniProt E9BF75)
T1 sequence (whole entry): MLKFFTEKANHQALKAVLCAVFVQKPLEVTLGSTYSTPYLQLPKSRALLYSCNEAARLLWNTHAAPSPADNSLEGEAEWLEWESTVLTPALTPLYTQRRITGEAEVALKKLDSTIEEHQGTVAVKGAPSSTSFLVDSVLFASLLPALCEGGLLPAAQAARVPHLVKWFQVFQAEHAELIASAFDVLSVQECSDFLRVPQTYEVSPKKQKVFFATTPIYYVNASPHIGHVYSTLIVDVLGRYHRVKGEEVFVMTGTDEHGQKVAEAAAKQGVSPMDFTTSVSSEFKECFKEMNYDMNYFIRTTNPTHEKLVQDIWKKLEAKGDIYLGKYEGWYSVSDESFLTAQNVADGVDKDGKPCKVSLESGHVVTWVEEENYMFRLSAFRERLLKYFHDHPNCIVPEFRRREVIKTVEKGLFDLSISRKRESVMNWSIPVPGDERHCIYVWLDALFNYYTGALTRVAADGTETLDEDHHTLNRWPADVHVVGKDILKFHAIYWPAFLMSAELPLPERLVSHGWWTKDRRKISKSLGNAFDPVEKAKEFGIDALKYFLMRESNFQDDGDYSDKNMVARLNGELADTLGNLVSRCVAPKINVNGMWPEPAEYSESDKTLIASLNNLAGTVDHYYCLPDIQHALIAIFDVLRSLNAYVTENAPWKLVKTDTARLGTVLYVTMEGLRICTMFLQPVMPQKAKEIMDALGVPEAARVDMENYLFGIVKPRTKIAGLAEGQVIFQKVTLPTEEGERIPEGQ
Test: Leishmania donovani Methionine tRNA synthetase (LdMetRS):v7. Dose response assay
Assay type: functional
Parameters: conc 80 nM, time 150 minutes

`O=c1cc(NCCCNCc2cc(C(F)(F)F)cs2)[nH]c2ccccc12` showed a PXC50 (BOTTOM -2.424501326, HILLSLOPE 1.220462925, MAX_EFFECT 102.3310023, TOP 102.5192077) of 5.71 and a PXC50 (BOTTOM -3.989177117, HILLSLOPE 1.235768434, MAX_EFFECT 100.0, TOP 101.1477832) of 5.75.

`Cc1nc(N2CCN(C3CCOCC3)CC2)c2ccsc2n1` gave a PXC50 (MAX_EFFECT 2.659574468) of less than 4 and a PXC50 (MAX_EFFECT 4.663212435) of less than 4.

Compound `Cc1ccc(-c2cc(C(F)(F)F)nc(NCCN(C)C)n2)cc1` has a PXC50 (MAX_EFFECT 8.163265306) of less than 4 and a PXC50 (MAX_EFFECT 8.333333333) of less than 4.

With `Cc1nc(N2CCCC(O)C2)c2c3c(sc2n1)CCCC3` (stereo not drawn) the PXC50 (MAX_EFFECT 9.649122807) was less than 4 and the PXC50 (MAX_EFFECT 16.66666667) was less than 4.

For `CCNc1nc(-c2ccc(C)cc2)cc(C(F)(F)F)n1`, the PXC50 (MAX_EFFECT 4.797979798) was less than 4 and the PXC50 (MAX_EFFECT 5.102040816) was less than 4.

For `FC1(F)CCN(Cc2ccccn2)CC12CCN(c1ncccn1)C2` (stereo not drawn), the PXC50 (MAX_EFFECT 3.628117914) was less than 4 and the PXC50 (MAX_EFFECT 16.82242991) was less than 4.

In the case of `Cc1cc(N)n(-c2nc(C)nc3sc4c(c23)CCCC4)n1`, the PXC50 (MAX_EFFECT 11.22994652) is reported as less than 4 and the PXC50 (MAX_EFFECT 12.02185792) is reported as less than 4.

Work on `CC(C)(CN)COc1cccc(F)c1Oc1ccc(Cl)cc1` yielded a PXC50 (MAX_EFFECT 16.84434968) of less than 4 and a PXC50 (MAX_EFFECT 20.08281573) of less than 4.

`CN(C)CCNC(=O)c1ccc2ccc(N(C)CC3CC3)n2c1` showed a PXC50 (MAX_EFFECT 42.17687075) of less than 4 and a PXC50 (MAX_EFFECT 43.73831776) of less than 4.

`Cc1cc2c(N3CCC(C(N)=O)CC3)nc(-c3cccnc3)nc2s1` showed a PXC50 (MAX_EFFECT 10.38251366) of less than 4 and a PXC50 (MAX_EFFECT 13.36898396) of less than 4.

`Cc1nc(N2CCNC(=O)CC2)c2c(CC(C)C)csc2n1` gave a PXC50 (MAX_EFFECT 6.557377049) of less than 4 and a PXC50 (MAX_EFFECT 9.625668449) of less than 4.

In the case of `CS(=O)(=O)N1CCN(c2ccc3ccc(C(=O)NCc4ccccc4)cn23)CC1`, the PXC50 (BOTTOM 9.61795032, HILLSLOPE 2.1052237, MAX_EFFECT 58.50091408, TOP 60.20064035) is reported as 4.73 and the PXC50 (BOTTOM -0.0629, HILLSLOPE 2.117070317, MAX_EFFECT 53.11004785, TOP 51.4182088) is reported as 5.1.

`Nc1nc(CSc2ccccn2)nc2sc3c(c12)CCCCC3` was tested, and the PXC50 (MAX_EFFECT 34.13333333) was less than 4 and the PXC50 (MAX_EFFECT 39.15343915) was less than 4.

Work on `Cc1ccc(N2CCCC(N(C)c3ncnc4c3CCC4)C2)nn1` (stereo not drawn) yielded a PXC50 (MAX_EFFECT 10.79812207) of less than 4 and a PXC50 (MAX_EFFECT 20.18518519) of less than 4.

For `Cc1nc(NC(CC(C)C)C(=O)O)c2c3c(sc2n1)CCCC3` (stereo not drawn), the PXC50 (MAX_EFFECT 16.83673469) was less than 4 and the PXC50 (MAX_EFFECT 16.91919192) was less than 4.

`O=C(O)C1CCCN1c1nc(C2CC2)cc(C(F)(F)F)n1` (stereo not drawn) showed a PXC50 (MAX_EFFECT 5.221932115) of less than 4 and a PXC50 (MAX_EFFECT 7.049608355) of less than 4.

For `COCCN(Cc1cnn(C)c1)c1nc(C)nc2sccc12`, the PXC50 (MAX_EFFECT 10.70496084) was less than 4 and the PXC50 (MAX_EFFECT 11.48825065) was less than 4.

Compound `Cc1sc(C)c(C(F)(F)F)c1CNCCCNc1cc(=O)c2ccccc2[nH]1` has a PXC50 (BOTTOM -1.155419978, HILLSLOPE 1.172834864, MAX_EFFECT 100.9302326, TOP 101.3032533) of 5.58 and a PXC50 (BOTTOM -1.471807315, HILLSLOPE 1.111829353, MAX_EFFECT 101.8648019, TOP 104.5162556) of 5.56.

With `O=C(NCC1(O)CCC(F)(F)CC1)c1cc(=O)c2cc(O)ccc2o1` the PXC50 (MAX_EFFECT 6.858054226) was less than 4 and the PXC50 (MAX_EFFECT 7.869481766) was less than 4.

With `Cc1sc2nc(CCN)nc(N3CC(N4CCCCC4)C3)c2c1C` the PXC50 (MAX_EFFECT 21.14882507) was less than 4 and the PXC50 (MAX_EFFECT 25.06527415) was less than 4.

In the case of `Cc1nc(N2CCN(C(=O)C3CC3)CC2)c2c3c(sc2n1)CC(C)CC3` (stereo not drawn), the PXC50 (MAX_EFFECT 43.2160804) is reported as less than 4 and the PXC50 (MAX_EFFECT 47.91154791) is reported as less than 4.

Compound `CNC(=O)CNc1nc(C)nc2sc3c(c12)CCC3` has a PXC50 (MAX_EFFECT 7.888040712) of less than 4 and a PXC50 (MAX_EFFECT 9.319899244) of less than 4.

In the case of `CS(=O)(=O)N1CCN(c2ccc3ccc(C(=O)NCC4(CO)CCCC4)cn23)CC1`, the PXC50 (MAX_EFFECT 45.93301435) is reported as less than 4 and the PXC50 (MAX_EFFECT 48.99451554) is reported as less than 4.

`CCc1nc(N2CCCC(C(=O)O)C2)c2c3c(sc2n1)CCC3` (stereo not drawn) gave a PXC50 (MAX_EFFECT 18.93939394) of less than 4 and a PXC50 (MAX_EFFECT 20.91836735) of less than 4.

`CCn1cc(-c2cc(C(F)(F)F)nc(NC3CCCC3)n2)c(C)n1` showed a PXC50 (MAX_EFFECT 6.788511749) of less than 4 and a PXC50 (MAX_EFFECT 7.571801567) of less than 4.

With `Clc1ccccc1CN1CCc2nc(Nc3ccccc3)ncc2C1` the PXC50 (MAX_EFFECT 23.92344498) was less than 4 and the PXC50 (MAX_EFFECT 25.2285192) was less than 4.

With `CC(C)C[C@H]1COc2ccccc2C(c2ccccc2)=N1` the PXC50 (MAX_EFFECT 7.8891258) was less than 4 and the PXC50 (MAX_EFFECT 10.97308489) was less than 4.

`O=c1nc(NCCCNCc2cc(Br)cc(Br)c2)[nH]c2ccsc12` was tested, and the PXC50 (BOTTOM 2.299047881, HILLSLOPE 2.649797199, MAX_EFFECT 103.7296037, TOP 100.0081261) was 6.16 and the PXC50 (BOTTOM 10.20336465, HILLSLOPE 2.013529983, MAX_EFFECT 101.8604651, TOP 99.90152213) was 6.19.

Compound `Cc1nc(N(C)CC(=O)N(C)C)c2c(-c3ccccc3)csc2n1` has a PXC50 (MAX_EFFECT 5.289672544) of less than 4 and a PXC50 (MAX_EFFECT 6.361323155) of less than 4.

`OB1OCc2ccccc21` gave a PXC50 (MAX_EFFECT 10.0456621) of less than 4 and a PXC50 (MAX_EFFECT -0.566037736) of less than 4.

`Nc1nc(-c2cccs2)cc(C(F)(F)F)n1` was tested, and the PXC50 (MAX_EFFECT 6.382978723) was less than 4 and the PXC50 (MAX_EFFECT 7.772020725) was less than 4.

`CC[C@H](C)[C@H](Nc1nc(C)nc2sc3c(c12)CCCC3)C(=O)O` was tested, and the PXC50 (MAX_EFFECT 21.80851064) was less than 4 and the PXC50 (MAX_EFFECT 23.31606218) was less than 4.

`OCCN1CCC(F)(F)C2(CCN(c3cnccn3)C2)C1` (stereo not drawn) gave a PXC50 (MAX_EFFECT 3.174603175) of less than 4 and a PXC50 (MAX_EFFECT 14.57943925) of less than 4.

`CCN1c2ccc(-c3cncn3CCCn3ccnc3C)cc2CC1C` (stereo not drawn) was tested, and the PXC50 (MAX_EFFECT 36.73469388) was less than 4 and the PXC50 (MAX_EFFECT 44.48598131) was less than 4.

Reference: ChEMBL document CHEMBL3988442, “University of Dundee, Small-Polar-MMV Screening Library” (2021)
